The target in experiment [1] is N-terminal Xaa-Pro-Lys N-methyltransferase 1 (Homo sapiens) (UniProt Q9BV86). The experiment can be described thus: Confirmatory qHTS for Inhibitors of N-terminal methyltransferase 1 (NTMT1): MTaseGlo Assay (AID 1645874). Also: nearly all actives have a fitted effect of over 65% in size. The method in brief:
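Enzyme mix (125 nM NTMT1, 100 uM SAM) + compound, 15 min RT; + 1 uM SPKRIA, 30 min RT, dark; MTase-Glo reagent 30 min, detection solution 30 min; luminescence. % inhibition vs no-enzyme/DMSO controls, 4-parameter Hill fit.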
On the technique in general: In qHTS, concentration-response curves come from the screen itself.

The nature of experiment [2]: Primary qHTS for inhibitors of nuclear receptor binding SET domain protein 2 (NSD2) in an isogenic RCH-ACV NSD2 p.E1099K mutant (9B) (AID 1645876). Also: nearly all actives have a fitted effect of over 70% in size.
A short description of experiment [3]: Primary qHTS for inhibitors of nuclear receptor binding SET domain protein 2 (NSD2) in an RCH-ACV wild type WT cells (2C) (AID 1645877). Also: nearly all actives have a fitted effect of over 70% in size.

Several values for one entry are separate records, joined by “and”; a condition that tells them apart may be missing. Equal entries are not always repeated. Records with an inconclusive call do not appear. Activity calls are given as the source filed them. Calls follow the shape of the dose curve; as a rule, active = well fitted curve in the direction sought with a large enough effect; inconclusive = small, poorly fitted or top-dose-only effect, or another doubt; inactive = no such curve, though single readings can be large; an effect the other way counts as inactive or inconclusive.
Potency is read from the fitted curve at half-maximal effect.

N-terminal Xaa-Pro-Lys N-methyltransferase 1 (Homo sapiens), sequence (Q9BV86 whole entry, looked up): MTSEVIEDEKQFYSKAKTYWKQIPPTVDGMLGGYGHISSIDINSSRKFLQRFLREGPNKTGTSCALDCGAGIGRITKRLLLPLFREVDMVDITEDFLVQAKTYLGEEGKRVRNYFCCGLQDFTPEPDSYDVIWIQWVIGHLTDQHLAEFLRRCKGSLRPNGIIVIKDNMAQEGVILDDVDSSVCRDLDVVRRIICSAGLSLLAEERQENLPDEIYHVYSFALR

Take `C/C(=N\N=C(N)N)c1cc(NC(=O)CCCCCCCCC(=O)Nc2cc(/C(C)=N/N=C(N)N)cc(/C(C)=N/N=C(N)N)c2)cc(/C(C)=N/N=C(N)N)c1`: the values for the Potency in experiment [1], in experiment [2] and in experiment [3] were 20 µM (active), 11.5 µM (active) and 11.5 µM (active), respectively.
Regarding `CC(=O)N[C@H]1[C@H](O[C@H]2CC[C@@]3(C)C(CC[C@]4(C)C3CC=C3C5CC(C)(C)CC[C@]5(C(=O)O)C(O)C[C@]34C)C2(C)C)O[C@H](CO[C@@H]2O[C@H](C)[C@H](O)[C@H](O)[C@H]2O[C@@H]2OC[C@@H](O)[C@H](O)[C@H]2O)[C@@H](O)[C@@H]1O` (stereo not given in full), in experiment [2], the Potency is 2.45 µM (active).
Same read-out and setting: next, `COC1C(OC(=O)/C=C/C=C/C=C/C=C/C(=O)O)CCC2(CO2)C1C1(C)OC1CC=C(C)C` (stereo not given): “inactive”; `CCC/C=C/C(=O)O[C@H]1CC(C)(C)CC2[C@@]13[C@H](O)C[C@]1(C)[C@@]2(CCC2[C@@]4(C)CC[C@H](O[C@@H]5O[C@H](C(=O)O)[C@@H](O)[C@H](O[C@@H]6O[C@H](CO)[C@H](O)[C@H](O)[C@H]6O[C@@H]6O[C@@H](C)[C@H](O)[C@@H](O)[C@H]6O[C@@H]6OC[C@](O)(CO)[C@H]6O)[C@H]5O[C@@H]5O[C@H](CO)[C@H](O)[C@H](O)[C@H]5O)C(C)(C)C4CC[C@]21C)O[C@H]3O` (stereo not given in full): 1.73 µM (active); `CC(C)n1c(=O)c(C(=O)NC2CC3CCC(C2)N3C[C@@H](O)CN(C)S(C)(=O)=O)cc2ccccc21` (stereo not given in full): “inactive”.
With `CC1(C)CC[C@]23CO[C@@]4(CCC5[C@@]6(C)CC[C@H](O[C@@H]7OC[C@H](O[C@@H]8O[C@H](CO)[C@@H](O)[C@H](O)[C@H]8O[C@@H]8OC[C@@H](O)[C@H](O)[C@H]8O)[C@H](O)[C@H]7O[C@@H]7O[C@H](CO)[C@@H](O)[C@H](O)[C@H]7O)[C@@](C)(CO)C6CC[C@@]5(C)[C@]4(C)C[C@H]2O)[C@@H]3C1` (stereo not given in full), the Potency in experiment [2] was 1.54 µM (active); in experiment [3] it was 2.75 µM (active).
Taken in the same sequence, the figures for `CCN(Cc1cc(Nc2nc(C)cn3c(-c4cn[nH]c4)cnc23)sn1)C(C)(C)CO` were 0.0092 µM (active) and 0.0082 µM (active).
For the compound `C=CC(C)(O)CC/C=C(/C)COC(=O)C(C)C1CCC(C)(C=C)O1` (stereo not given), in experiment [2], the Potency entry was “inactive”.
`C1=C/COCc2cc(ccc2OCCN2CCCC2)Nc2nccc(n2)-c2cccc(c2)COC/1`: the Potency was 325 nM (active) and 417 nM (active) in experiment [2]; 258 nM (active) and 417 nM (active) in experiment [3].
With `COc1cc(CCO)ccc1O[C@@H]1O[C@H](CO)[C@@H](O)[C@H](O)[C@H]1O`, the Potency entry in experiment [2] and in experiment [3] was “inactive” in each case.
Take `CCCCCCCCn1cc(CN(CC)CC)c2cc(-c3cnc(N)nc3)ccc21`: the Potency in experiment [2] is 4.09 µM (active); in experiment [3] it was 3.25 µM (active).
On the same counts, the results for `COc1ccc(CCc2nc3cc(-c4c(C)noc4C)ccc3n2CC(C)N2CCOCC2)cc1Cl` (stereo not given) are 2.3 µM (active) and 2.58 µM (active).
`COc1cc2ncc(-c3ccccc3)nc2cc1OC`: the Potency in experiment [2] was 20.5 µM (active).
`CC[C@@H](C)[C@@H]1OC2(C=C[C@H]1C)C[C@@H]1C[C@H](C/C=C(\C)[C@H](O[C@H]3C[C@H](OC)[C@H](O[C@H]4C[C@H](OC)[C@H](NC(C)=O)[C@H](C)O4)[C@H](C)O3)[C@H](C)/C=C/C=C3\CO[C@H]4[C@H](O)C(C)=C[C@@H](C(=O)O1)[C@@]34O)O2` (stereo not given in full): the figures for the Potency in experiment [2] and in experiment [3] were 8.01 µM (active) and 5.05 µM (active), respectively.
Consider `C/C=C(/C)C(=O)O[C@@H]1C[C@@H](OC(=O)CC(C)C)C2(C)C3C(=O)C=C(C)C2C3C1(C)C` (stereo not given in full), for which the Potency entry in experiment [2] is “inactive”.
Still for that read-out and setting: next, `CCC(C(C)O)n1ncn(-c2ccc(N3CCN(c4ccc(OCC5COC(Cn6cncn6)(c6ccc(F)cc6F)C5)cc4)CC3)cc2)c1=O` (stereo not given): 2.05 µM (active); `C=C1/C(=C/C=C2\CCC[C@]3(C)[C@@H]([C@H](C)CC[C@@H](O)C(C)(C)O)CC[C@@H]23)C[C@@H](O)C[C@@H]1O`: 18.3 µM (active).
With `Cc1ccc(CNc2ncnc3ccc(-c4ccc(CO)o4)cc23)o1`, the Potency in experiment [2] is 2.58 µM (active); in experiment [3], 2.3 µM (active).
Take `C/C(=C\Cc1c(O)c(Cl)c(C)c(C=O)c1O)CC/C=C(\C)[C@H]1CC(=O)C(C)(C)O1`: in experiment [2], the Potency is 2.52 µM (active).
As to `Cn1ncnc1[C@H]1c2n[nH]c(=O)c3cc(F)cc(c23)N[C@@H]1c1ccc(F)cc1`, the Potency is 200 nM (active) and 148 nM (active) in experiment [2]; 28.2 nM (active) and 66.1 nM (active) in experiment [3].
`C/C=C(\C)C(=O)O[C@H]1C=C(CO)C(=O)[C@H](OC(C)=O)[C@H]1C(C)C`: the Potency in experiment [2] and in experiment [3] was 2.84 µM (active) each time.
Regarding `C=C1C(=O)O[C@@H]2[C@H]3C(C)=CC(=O)C3=C(C)CC[C@@H]12`, the Potency in experiment [2] was 2.9 µM (active).
Take `C=C(C=O)[C@]1(O)C[C@@]2(C)C(=CC1=O)C=C[C@H](OC(=O)/C=C/C=C/[C@H](C)CC)[C@@H]2C`: the results for the Potency in experiment [2] and in experiment [3] were 3.17 µM (active) and 1.59 µM (active), respectively.
Taken in the same sequence, the figures for `C=C[C@@]12COC(=O)C(=C)[C@@H]1[C@@H](O)[C@H](C(=C)C(=O)OC)[C@@H](O)C2` were “inactive” and “inactive”.
As to `CC1(C=O)CCCC2(C)C1CCC13CC(CO)C(CCC12)C3` (stereo not given), the Potency entry in experiment [2] was “inactive”.
Same read-out and setting: next, `CC(C)CC(=O)c1c(O)cc2c(c1O)C(CC(C)C)C1=C(O2)C(C)(C)C(=O)C(C)(C)C1=O` (stereo not given): 10 µM (active).

Source of the values: PubChem BioAssay (NCATS).
